In PubChem BioAssay (NCATS):
Results filed as inconclusive are left out. Activity calls are given as the source filed them. The call rests on the fitted dose curve.

Legend:
[1] = Primary qHTS for inhibitors of SARS-S pseudo-typed particle cell entry (AID 1479145); conditions: outcome: dose series up to 57.1 µM unless noted; further: nearly all actives have a fitted effect of over 45% in size; further: potency means the concentration at half of the fitted maximal effect; on activity change, negative = inhibition: on the % scale 0 is the no-effect control and ±100 the full control effect
[2] = Primary qHTS for Huh7 cytotoxicity: counterscreen for inhibitors of MERS-S pseudotyped particle cell entry (AID 1479147); conditions: outcome: dose series up to 57.1 µM unless noted; on activity change, negative = cytotoxicity: on the % scale 0 is the no-effect control and ±100 the full control effect
[3] = Primary qHTS for inhibitors of MERS-S pseudo-typed particle cell entry (AID 1479149); conditions: outcome: dose series up to 57.1 µM unless noted; further: nearly all actives have a fitted effect of over 60% in size; on activity change, negative = inhibition: on the % scale 0 is the no-effect control and ±100 the full control effect
[4] = Primary qHTS for Vero E6 cytotoxicity: counterscreen for inhibitors of SARS-S pseudo-typed particle cell entry (AID 1479150); conditions: outcome: dose series up to 57.1 µM unless noted; on activity change, negative = cytotoxicity: on the % scale 0 is the no-effect control and ±100 the full control effect
[5] = Cytotoxicity counterscreen for inhibitors of SARS-CoV-2 cell entry (AID 1645845); conditions: outcome: dose series up to 57.1 µM unless noted; further: nearly all actives have a fitted effect of over 50% in size
In short: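 After a 15 min room-temperature ATPLite 1step step, luminescence reflected ATP remaining in HEK293-ACE2 cells exposed to compound for 1 h plus 48 h at 37 C, with percent activity set by cell and no-cell controls.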

[6] = Confirmatory qHTS to identify inhibitors of SARS-CoV-2 cell entry (AID 1645844); further: potency means the concentration at half of the fitted maximal effect; nearly all actives have a fitted effect of over 45% in size
In short: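 Using stable human ACE2 Expi293F cells, compounds preincubated 1 hr before spike pseudoparticle infection; luciferase signal after 48 hr at 37C, 5% CO2, normalised to spike PP and no-fusion-protein PP wells.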

[7] = Primary qHTS to identify inhibitors of SARS-CoV-2 cell entry (AID 1645846); conditions: SARS-CoV-2 pseudovirus cell entry assay, luminescence; activity change, negative = inhibition: at 57.1 µM (top of the series) unless noted; further: potency means the concentration at half of the fitted maximal effect; nearly all actives have a fitted effect of over 45% in size
In short: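 HEK293-ACE2 (Expi293F, stable hACE2), 1500 cells/well, o/n 37C; cpd 23 nL pin, 1 h; MLV-PP w/ SARS-CoV-2-S (Wuhan-Hu-1, Δ19 C-term); 48 h 37C; Bright-Glo luminescence; normalized vs S-PP and bald PP.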

[8] = VSVG counterscreen qHTS to identify inhibitors of SARS-CoV-2 cell entry (AID 1645847); further: potency means the concentration at half of the fitted maximal effect; nearly all actives have a fitted effect of over 65% in size
In short: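 Expi293F/hACE2 cells, overnight plating; cpd 1 h, 37C/5% CO2; + VSV-G PP (MLV pseudotyping), 48 h; supernatant removed, Bright-Glo luciferase read. Norm: VSV-G PP and bald PP wells.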

C[N+](C)(C)CCOP(=O)([O-])OP(=O)(O)OC[C@H]1OC(n2ccc(N)nc2=O)[C@H](O)[C@@H]1O (stereo not given in full)
inactive: outcome [1] inactive [at 0.573 µM] | outcome [2] inactive [at 0.573 µM] | outcome [3] inactive [at 0.573 µM] | outcome [4] inactive [at 0.573 µM] | outcome [5] inactive [at 0.702 µM]

C[N+]1(C)[C@@H]2CC(OC(=O)C(O)(c3cccs3)c3cccs3)C[C@H]1[C@H]1O[C@@H]12 (stereo not given in full)
inactive: Potency [1] | Potency [2] | Potency [3] | Potency [4]

NCCNc1ccc(NCCN)c2c1C(=O)c1ccncc1C2=O
inactive: Potency [2] | Potency [3] | Potency [4]
active: Potency [1] 11.2 µM | Potency [6] 1.52 µM | Potency [7] 7.94 µM | Potency [8] 3.04 µM

CCN1CCCC1CNC(=O)c1cc(S(=O)(=O)CC)ccc1OC (stereo not given)
inactive: Potency [1] | Potency [2] | Potency [3] | Potency [4]

CCCCOC(=O)C(=O)Nc1cccc(-c2nn[nH]n2)c1
inactive: Potency [1] | Potency [2] | Potency [3] | Potency [4] | Potency [5]

C[C@H](NCCc1ccc(O)cc1)[C@H](O)c1ccc(O)cc1
inactive: Potency [1] | Potency [2] | Potency [3] | Potency [4] | Potency [5]

CN(CCCCCCCCCCN(C)C(=O)Oc1cccc([N+](C)(C)C)c1)C(=O)Oc1cccc([N+](C)(C)C)c1
inactive: Potency [1] | Potency [2] | Potency [3] | Potency [4] | Potency [5]

CC1(C)[C@@H]2CC[C@@]1(C)[C@H](OC(=O)CSC#N)C2
inactive: Potency [1] | Potency [2] | Potency [3] | Potency [4] | Potency [5]

NS(=O)(=O)c1ccc(-n2nc(C(F)(F)F)cc2-c2ccc(F)cc2)cc1
inactive: Potency [1] | Potency [2] | Potency [3] | Potency [4] | Potency [5]

CC1=C(C(=O)OCCN(Cc2ccccc2)c2ccccc2)C(c2cccc([N+](=O)[O-])c2)C(P2(=O)OCC(C)(C)CO2)=C(C)N1 (stereo not given)
inactive: Potency [1] | Potency [2] | Potency [3] | Potency [4] | Potency [5]

O=C(N[C@H]1CCS[C@H]2CCC[C@@H](C(=O)O)N2C1=O)[C@@H](S)Cc1ccccc1
inactive: Potency [1] | Potency [2] | Potency [3] | Potency [4] | Potency [5]

CC(C)(C)c1ccc2c(S(=O)(=O)O)c(C(C)(C)C)ccc2c1
inactive: Potency [1] | Potency [2] | Potency [3] | Potency [4] | Potency [5]

CC[C@H]1OC(=O)C[C@@H](O)[C@H](C)[C@@H](OC2OC(C)C(O)C(N(C)C)C2O)[C@@H](CCN2CCCCC2)C[C@@H](C)C(=O)/C=C/C(C)=C/[C@@H]1CN1CCCCC1 (stereo not given in full)
inactive: Potency [1] | Potency [2] | Potency [3] | Potency [4] | Potency [5]

CC(=O)c1cc2cccc(OCC(O)CNC(C)C)c2o1 (stereo not given)
inactive: Potency [1] | Potency [2] | Potency [3] | Potency [4] | Potency [5]

Nc1nc2c(c(=O)[nH]1)N(C=O)C(CNc1ccc(C(=O)N[C@@H](CCC(=O)O)C(=O)O)cc1)CN2 (stereo not given in full)
inactive: activity change, negative = inhibition [1] -33% [at 0.573 µM] | activity change, negative = cytotoxicity [2] 2.64% [at 0.573 µM] | outcome [3] inactive [at 0.573 µM] | activity change, negative = cytotoxicity [4] 2.47% [at 0.573 µM] | outcome [5] inactive [at 0.702 µM]

C[C@H]1O[C@]2(CS1)CN1CCC2CC1
inactive: Potency [1] | Potency [2] | Potency [3] | Potency [4] | Potency [5]

NC(Cc1cc(I)c(Oc2cc(I)c(O)c(I)c2)c(I)c1)C(=O)O (stereo not given)
inactive: Potency [1] | Potency [2] | Potency [3] | Potency [4] | Potency [5]

C=C1/C(=C/C=C2\CCC[C@]3(C)[C@@H]([C@H](C)/C=C/C=C/C(O)(CC)CC)CC[C@@H]23)C[C@@H](O)C[C@@H]1O
inactive: Potency [1] | Potency [2] | Potency [3] | Potency [4] | Potency [5]

CCOC(=O)[C@H](C)C[C@@H](Cc1ccc(-c2ccccc2)cc1)NC(=O)CCC(=O)O
inactive: Potency [1] | Potency [2] | Potency [3] | Potency [4] | Potency [5]

O=C(OC1C[C@@H]2CC3C[C@@H](C1)N2CC3=O)c1c[nH]c2ccccc12 (stereo not given in full)
inactive: Potency [1] | Potency [2] | Potency [3] | Potency [4] | Potency [5]

CC(C)(C)NC(=O)[C@@H]1C[C@@H]2CCCC[C@H]2CN1C[C@@H](O)[C@H](Cc1ccccc1)NC(=O)[C@H](CC(N)=O)NC(=O)c1ccc2ccccc2n1
inactive: Potency [1] | Potency [2] | Potency [3] | Potency [4] | Potency [5]

CN(CC(O)CO)C(=O)c1c(I)c(NC(=O)C(CO)CO)c(I)c(C(=O)N(C)CC(O)CO)c1I (stereo not given)
inactive: Potency [1] | Potency [2] | Potency [3] | Potency [4] | Potency [5]

O=C(OCCO)c1ccccc1O
inactive: Potency [1] | Potency [2] | Potency [3] | Potency [4] | Potency [5]

CN(C)CC(c1ccc(O)cc1)C1(O)CCCCC1 (stereo not given)
inactive: Potency [1] | Potency [2] | Potency [3] | Potency [4] | Potency [5]

C[N+]1(C)C2CC[C@H]1CC(OC(=O)C(O)c1ccccc1)C2 (stereo not given in full)
inactive: Potency [1] | Potency [2] | Potency [3] | Potency [4] | Potency [5]
